Screens as filed in PubChem.
HttQ103 aggreg: reduces HttQ103-GFP aggregates in PC12 cells. PC12 HttQ103-GFP aggregates, Acumen cytometry, 40 h. Potency, µM (doses to about 46.1 µM), hits mostly inhibitors. 220,000 compounds, 1.1% hits. AID 1688; also: nearly all actives have a fitted effect of over 60% in size
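Inducible Q103 Huntingtin exon 1–GFP PC12 line, 1500 cells/well in phenol red free DMEM with 5% equine and 5% calf serum. Tebufenozide 100 nM induced expression; compounds titrated; aggregates quantified by cytometry.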
HTT cytoprotect: cytoprotection in Huntington HTT-Q103 PC12 cell model; PC12 HTT-Q103 induced, cytoprotection, ATP luminescence, 40 h; 230,000 compounds, 0.14% hits; Potency, µM (doses to about 56.4 µM), most hits filed as activators; also: nearly all actives have a fitted effect of over 45% in size
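Rat PC12, Q103 Htt exon1-GFP fusion, ecdysone promoter; tebufenozide inducer 100 nM final; compound titration; qHTS, 1500 cells/well; ATPlite luminescent read.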
ALDH1A1 inh: inhibitors of human aldehyde dehydrogenase 1A1; P00352; Purified ALDH1A1, NADH fluorescence, propionaldehyde substrate; Potency, µM (titrated, usually from 75.3 µM), most hits filed as inhibitors; 220,000 compounds, 7.3% hits; AID 1030; active = well fitted inhibition curve with a large enough effect, not every such curve was filed as active; inconclusive = small, poorly fitted or top-dose-only effect, or another doubt; inactive = no such curve, though single readings can be large or run the other way
PNC assembly inh: perinucleolar compartment assembly inhibition. PC3M PTB-GFP, PNC prevalence imaging, 16 h; active compounds read low. activity change (PNC), negative = inhibition, % at 10 µM. 140,000 compounds, 3.1% hits;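 active = readout at or below -70, meaning at least 70% loss of cells showing the perinucleolar compartment, a nuclear body marking cancer cells; inconclusive = readout between -30 and a set limit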
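Compounds are pinned in duplicate onto adhered PC3M cells stably expressing GFP-tagged PTB and incubated 16 h at 37 C. Cells are then fixed, nuclei stained with Hoechst, and PNC-positive cells counted.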
CBFb RUNX1 block: CBF-beta/RUNX1 interaction disruption | AlphaScreen CBFb-His/RUNX1-biotin binding, biochemical | Potency, µM (doses to about 59.8 µM), most hits filed as inhibitors | 230,000 tested, under 10 active
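Inhibition was taken as any reduction in AlphaScreen signal from the CBF-beta–RUNX1 pair (His and biotin tags, 30 nM each), measured after compound (15 min) and bead (90 min) incubations at room temperature.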
HPGD block: blocks human HPGD enzyme activity | purified HPGD, NADH fluorescence kinetic, PGE2 substrate | 150,000 compounds, 4.3% hits | P15428 | Potency, µM, usual class: inhibitors | AID 894; active = well fitted inhibition curve with a large enough effect, not every such curve was filed as active; inconclusive = small, poorly fitted or top-dose-only effect, or another doubt; inactive = no such curve, though single readings can be large or run the other way
Target sequence (P15428 whole entry, looked up): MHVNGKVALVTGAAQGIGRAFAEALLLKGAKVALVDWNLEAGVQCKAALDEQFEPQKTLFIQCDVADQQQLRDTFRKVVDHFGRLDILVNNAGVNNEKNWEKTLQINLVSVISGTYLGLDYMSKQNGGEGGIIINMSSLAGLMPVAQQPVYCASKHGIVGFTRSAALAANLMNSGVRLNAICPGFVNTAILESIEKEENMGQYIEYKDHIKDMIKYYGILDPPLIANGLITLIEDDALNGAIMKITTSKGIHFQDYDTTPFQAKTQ
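20 nM HPGD preincubated 15 min at room temperature with compound in 50 mM Tris-HCl pH 8, 0.01% Tween 20. Started with 1 mM NAD+ and 30 uM prostaglandin E2; NADH fluorescence (360/450 nm) read 5 times over 30-s intervals, last minus first.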
Numbers stand for hits; n = inactive; u = inconclusive; x = no result shown; [ ] = another dose, or the depositor's remark. Compounds with a hit are over-represented: about 11% of the library has one in this group of screens. Unless noted, calls follow the shape of the dose curve; as a rule, active = well fitted curve in the direction sought with a large enough effect; inconclusive = small, poorly fitted or top-dose-only effect, or another doubt; inactive = no such curve, though single readings can be large; an effect the other way counts as inactive or inconclusive.

SMILES	HttQ103 aggreg	HTT cytoprotect	ALDH1A1 inh	PNC assembly inh	CBFb RUNX1 block	HPGD block
CC(C)CNS(=O)(=O)c1ccc2c(c1)OCCO2	n	n	n	n	n	31.6µM
Nc1nc2c(ncn2C2OC(COC(=O)c3ccccc3)C(OC(=O)c3ccccc3)C2OC(=O)c2ccccc2)c(=O)[nH]1 (configuration not stated)	x	x	n	x	x	n
C/C(CCC(C)C)=N\NC(=O)COc1ccccc1-c1ccccc1	n	n	7.1µM	x	n	x
Cc1c(NC(=O)CSc2ccccc2Cl)c(=O)n(-c2ccccc2)n1C	n	n	n	x	n	x
Cc1cc2c(cc1Cl)C(c1ccccc1C)CC(=O)O2 (configuration not stated)	x	x	u	x	n	n
COc1cccc(-c2cc(N(C)Cc3ccco3)ncn2)c1	x	n	u	x	x	x
O=C(Nc1cccnc1)c1ccc(Oc2ccccc2)cc1	n	n[0.074 µM]	n	u	n	n
O=C(c1ccc(N2CCCC2)c([N+](=O)[O-])c1)N1CCN(c2ccccn2)CC1	n	u	u	x	n	x
Nc1ncnc2nc(-c3ccc(N4CCOCC4)nc3)cc(-c3cccc(Br)c3)c12	x	n	u	x	u	u
CN1/C(=C\C(=O)c2cncc(Br)c2)C(C)(C)c2ccccc21	16µM	n[10 µM]	n	-84	u	n
COc1ccc(C(=O)OC(C(=O)c2ccc(C)cc2)c2ccccc2)cc1 (configuration not stated)	n	n	n	n	n	n
O=C(NCc1ccco1)c1ccc(S(=O)(=O)N2CCCc3ccccc32)cc1	u	n[10 µM]	14µM	n	n	n
O=C(NN1C(=O)C2C3CCC(O3)C2C1=O)c1ccc(Cl)cc1 (configuration not stated)	n	x	n	n	n	n
CSc1ccc(S(=O)(=O)Nc2ccc3c(c2)OCCO3)cc1	n	n	16µM	n	n	n
CN1CCN(c2ccc(S(=O)(=O)N3CCCCC3)cc2NC(=O)c2ccc3ccccc3c2)CC1	n	n[10 µM]	n	n	n	u
Oc1ccc(N=Cc2ccc(OCc3ccccc3)cc2)cc1	n[9.22 µM]	n[10 µM]	20µM	x	n	x
[N-]=[N+]=CC(=O)CCCN1C(=O)c2ccccc2C1=O	n	n[0.074 µM]	10µM	n	n	n
CC(NC(=O)c1nn(C)c(=O)c2ccccc12)c1ccccc1 (configuration not stated)	u	n[0.074 µM]	16µM	n	n	n
CCN1CCN(C(=O)c2ccc(CN(c3ccccc3)S(=O)(=O)c3ccccc3)cc2)CC1	n	n[10 µM]	n	u	n	14.1µM
CC[C@H](C)[C@H](NC(=O)[C@@H](NC(=O)[C@@H](CC(=O)NO)Cc1ccccc1)[C@@H](C)CC)C(=O)O	x	x	x	x	n	x
CCOC(=O)CSc1nnc(CNC(=O)c2cccs2)n1-c1cccc(C)c1	n	n	n	n	n	n
O=C(CSc1ncnc2sc3c(c12)CCCC3)c1ccccc1	n	n[1.9 µM]	u	u	n	n
CCC(c1nnnn1Cc1ccco1)N(CCc1ccccc1)Cc1cc2cc(C)ccc2[nH]c1=O (configuration not stated)	28.2µM	n[10 µM]	25.1µM	n	n	x
CCCOc1ccc(C(=O)C(CN2CCOCC2)c2ccccc2)cc1 (configuration not stated)	n[1.84 µM]	n[1.9 µM]	n	n	n	n
O=C(C1CC(c2ccccc2O)=NO1)N1CCCCC1 (configuration not stated)	n	n	u	u	n	7.9µM
SMILES	HttQ103 aggreg	HTT cytoprotect	ALDH1A1 inh	PNC assembly inh	CBFb RUNX1 block	HPGD block
O=C(COc1ccccc1-c1ccccc1)NN=C1CCCC1	n	n	11µM	x	n	x
COc1ccc(-n2c(SCC(=O)N3CCCCC3C)nnc2-c2cccnc2)cc1 (configuration not stated)	n	n[10 µM]	10µM	n	n	20µM
COc1ccc2oc(-c3ccc(O)cc3)cc(=O)c2c1	x	n[1.9 µM]	u	x	n	u
COc1ccc(NS(=O)(=O)c2ccc(SC)cc2)cc1	n	n[10 µM]	0.16µM	n	n	n
COC(=O)N1CCC[C@@]2(CCN(Cc3nccs3)C2)C1	x	n	n	x	x	n
COc1ccc(C2=CC(c3sccc3C)n3nnnc3N2)cc1 (configuration not stated)	n	n	2µM	n	n	n
COc1ccc(O)c(C(=O)C2c3ccccc3C(=O)N2c2ccc(C)cc2)c1 (configuration not stated)	n[9.22 µM]	n[10 µM]	11.2µM	x	n	x
CCCNC(=O)Nc1ccc(F)c(Cl)c1	n	n	n	x	n	x
CCC(C)OC(=O)C1=C(C)O[C@]23OC(N)=C(C#N)[C@]12C(=O)c1ccccc13 (some centres not stated)	n	n[10 µM]	u	-100.0	n	n
CCN(CC)S(=O)(=O)c1ccc(C)c(NC(=O)CSc2nc3ccccc3[nH]2)c1	n	n[10 µM]	u	-92.3	n	n
Cc1ccc2c(c1)C(=O)C(=O)N2CCCOc1ccccc1C	n[9.22 µM]	n[10 µM]	n	x	n	x
CCOc1ccc(S(=O)(=O)Nc2ccccn2)c2ccccc12	n	n	u	n	n	u
